Several values for one entry are separate records, joined by “and”; a condition that tells them apart may be missing. Identical values can stand only once. Inconclusive results are not listed. Activity calls are given as the source filed them. Calls follow the shape of the dose curve; as a rule, active = well fitted curve in the direction sought with a large enough effect; inconclusive = small, poorly fitted or top-dose-only effect, or another doubt; inactive = no such curve, though single readings can be large; an effect the other way counts as inactive or inconclusive.
Key:
TAB165 = assay: qHTS profiling for inhibitors of Plasmodium falciparum proliferation (AID 504749); also: nearly all actives have a fitted effect of over 60% in size; settings: P. falciparum in erythrocytes, SYBR Green DNA, 72 h; series mostly up to 28.7 µM
Outline: (§1)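 Parasite proliferation within erythrocytes, 72 h exposure. Endpoint: SYBR Green I fluorescence after overnight lysis at room temperature. Controls: 0.29 uM artemisinin, DMSO.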

W2 = assay: as above; settings: P. falciparum in erythrocytes, SYBR Green DNA, 72 h; series mostly up to 28.7 µM
Outline: as §1

CRL-7250 = normal cell line; assay: Cytotoxic Profiling of Annotated Libraries Using Quantitative High-Throughput Screening (AID 1296008); settings: Five cell lines viability, CellTiter-Glo ATP luminescence, 48-72 h; max response: stronger effect = lower value; also: nearly all actives have a fitted effect of over 60% in size; as to max response: % is scaled to controls: 0 for no effect and ±100 for the full control effect
Outline: (§2)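 Compounds were pin-transferred onto cells and incubated 48 or 72 hr at 37 degree Celsius, 95% humidity. CellTiter-Glo was added, plates sat 10 min at room temperature, then ATP-coupled luminescence was imaged as the viability read-out.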

HEK293 = assay: as above; settings: Five cell lines viability, CellTiter-Glo ATP luminescence, 48-72 h; max response: stronger effect = lower value
Outline: as §2

HaCat [1] = assay: as above; settings: Five cell lines viability, CellTiter-Glo ATP luminescence, 48-72 h; max response: stronger effect = lower value
Outline: as §2

KB-3-1 = assay: as above; settings: Five cell lines viability, CellTiter-Glo ATP luminescence, 48-72 h; max response: stronger effect = lower value
Outline: as §2

NIH3T3 [2] = assay: as above; settings: Five cell lines viability, CellTiter-Glo ATP luminescence, 48-72 h; max response: stronger effect = lower value
Outline: as §2

MCC-13 = assay: qHTS assay to identify novel small-molecules to repurpose for Merkel cell carcinoma treatment (AID 1296009); settings: MCC and control cell lines, CellTiter-Glo viability, 72 h; series mostly up to 46 µM; also: nearly all actives have a fitted effect of over 60% in size
Outline: (§3)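 qHTS format: cells treated with library compounds in DMSO across 8 (NPC) or 11 (MIPE) concentrations. Readout after 72 hr at 37 degree celsius was CellTiter-Glo luminescence.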

MCC-26 = assay: as above; settings: MCC and control cell lines, CellTiter-Glo viability, 72 h; series mostly up to 46 µM
Outline: as §3

MKL-1 = assay: as above; settings: MCC and control cell lines, CellTiter-Glo viability, 72 h; series mostly up to 46 µM
Outline: as §3

MKL-2 = assay: as above; settings: MCC and control cell lines, CellTiter-Glo viability, 72 h; series mostly up to 46 µM
Outline: as §3

UISO = assay: as above; settings: MCC and control cell lines, CellTiter-Glo viability, 72 h; series mostly up to 46 µM
Outline: as §3

WaGa = assay: as above; settings: MCC and control cell lines, CellTiter-Glo viability, 72 h; series mostly up to 46 µM
Outline: as §3

C33A = assay: Primary qHTS to identify gynecologic anti-cancer compounds using libraries of approved drugs and bioactive compounds (AID 1345084); settings: Gynecologic cancer cell panel viability, ATPlite luminescence, 48 h; series mostly up to 57.5 µM; also: nearly all actives have a fitted effect of over 55% in size
Outline: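 Cells, 1,000 per well, plated 16 h, then exposed 48 h at 37 C to compounds. Viability by ATPlite luminescence after 15 min at room temperature.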

SC27B = assay: qHTS profiling for inhibitors of Plasmodium falciparum proliferation (AID 504749); also: nearly all actives have a fitted effect of over 60% in size; settings: P. falciparum in erythrocytes, SYBR Green DNA, 72 h; series mostly up to 28.7 µM
Outline: as §1

TAB109 = assay: as above; settings: P. falciparum in erythrocytes, SYBR Green DNA, 72 h; series mostly up to 28.7 µM
Outline: as §1

TAB113 = assay: as above; settings: P. falciparum in erythrocytes, SYBR Green DNA, 72 h; series mostly up to 28.7 µM
Outline: as §1

HEK293T = assay: qHTS assay to identify novel small-molecules to repurpose for Merkel cell carcinoma treatment (AID 1296009); settings: MCC and control cell lines, CellTiter-Glo viability, 72 h; at 44.8 µM (top of the series) unless noted; also: nearly all actives have a fitted effect of over 60% in size
Outline: as §3

NIH3T3 [3] = assay: as above; settings: MCC and control cell lines, CellTiter-Glo viability, 72 h; at 44.8 µM (top of the series) unless noted
Outline: as §3

HACAT [4] = assay: as above; settings: MCC and control cell lines, CellTiter-Glo viability, 72 h; at 44.8 µM (top of the series) unless noted
Outline: as §3
Potency is read from the fitted curve at half-maximal effect.

Cc1cc(C2CCCCC2)n(O)c(=O)c1
active: Potency (TAB165) 3.16 µM | Potency (W2) 3.61 µM | Potency (CRL-7250) 3.35 µM and 2.96 µM | Potency (HEK293) 5.9 µM | Potency (HaCat [1]) 23.7 µM and 20.9 µM | Potency (NIH3T3 [2]) 3.76 µM and 14.8 µM | Potency (MCC-13) 10.6 µM | Potency (MCC-26) 15 µM | Potency (MKL-1) 2.11 µM and 10.5 µM | Potency (MKL-2) 1.88 µM and 11.8 µM | Potency (UISO) 2.66 µM and 13.2 µM | Potency (WaGa) 1.88 µM and 11.8 µM | Potency (C33A) 15.8 µM
inactive: max response (KB-3-1) -16.3%

C[C@]12CCC(=O)C=C1CC[C@@H]1[C@H]2[C@@H](O)C[C@@]2(C)[C@H]1CC[C@]2(O)C(=O)CO
inactive: Potency (SC27B) | Potency (TAB109) | Potency (TAB113) | Potency (TAB165) | Potency (W2) | max response (CRL-7250) -1.54% | outcome (HEK293) | max response (HaCat [1]) -4.53% | max response (KB-3-1) 33.4% | outcome (NIH3T3 [2]) | outcome (HEK293T) | Potency (MCC-13) | Potency (MCC-26) | Potency (MKL-1) | Potency (MKL-2) | outcome (NIH3T3 [3]) | Potency (UISO) | Potency (WaGa)

S=c1nc[nH]c2nc[nH]c12
inactive: max response (CRL-7250) -19.8% | Potency (MKL-1) | Potency (MKL-2)
active: Potency (HEK293) 6.68 µM and 13.2 µM | Potency (HaCat [1]) 14.8 µM | Potency (KB-3-1) 7.43 µM | Potency (NIH3T3 [2]) 1.88 µM and 4.69 µM | Potency (MCC-13) 2.99 µM and 11.8 µM | Potency (UISO) 4.18 µM | Potency (WaGa) 1.19 µM and 2.96 µM | Potency (C33A) 10 µM

O=C1NC(=O)C(c2ccccc2[N+](=O)[O-])=C1Nc1ccc(O)c(Cl)c1
inactive: max response (CRL-7250) -2.05% | outcome (HEK293) | max response (HaCat [1]) -25.3% | outcome (KB-3-1) | outcome (NIH3T3 [2]) | outcome (HEK293T) | Potency (MCC-13) | Potency (MCC-26) | Potency (MKL-1) | Potency (MKL-2) | outcome (NIH3T3 [3]) | Potency (UISO) | Potency (WaGa)

O=C(c1ccccc1)c1ccc2n1CCC2C(=O)O (centres undefined)
inactive: max response (CRL-7250) -6.97% and 1.24% | max response (HEK293) 1.29% and -15.1% | outcome (HaCat [1]) | max response (KB-3-1) 1.88% and -12.7% and 3.64% | max response (NIH3T3 [2]) -2.4% and -6.59% | outcome (HACAT [4]) | Potency (MCC-13) | Potency (MCC-26) | Potency (MKL-1) | Potency (MKL-2) | Potency (UISO) | Potency (WaGa) | Potency (C33A)

CCN(CC)CCOc1ccc(Nc2ncc3cc(-c4c(Cl)cccc4Cl)c(=O)n(C)c3n2)cc1
active: Potency (CRL-7250) 16.6 nM | Potency (HEK293) 0.209 µM | Potency (HaCat [1]) 0.264 µM | Potency (KB-3-1) 0.296 µM | Potency (NIH3T3 [2]) 74.3 nM | Potency (MCC-13) 2.64 µM | Potency (MKL-1) 1.32 µM | Potency (MKL-2) 5.26 µM | Potency (UISO) 5.26 µM | Potency (WaGa) 2.96 µM

O=P(O)(O)C(O)(Cn1ccnc1)P(=O)(O)O
inactive: Potency (SC27B) | Potency (TAB109) | Potency (TAB113) | Potency (TAB165) | Potency (W2) | outcome (CRL-7250) | max response (HEK293) -11% | outcome (HaCat [1]) | max response (KB-3-1) -1.09% and 1.16% | max response (NIH3T3 [2]) -2.33% | outcome (HACAT [4]) inactive [at 17.4 µM] | Potency (MCC-13) | Potency (MKL-1) | Potency (MKL-2) | Potency (UISO) | Potency (WaGa)

O=C1c2c(O)cc(O)cc2OC(c2ccc(O)c(O)c2)C1O (centres undefined)
inactive: max response (CRL-7250) -1.4% | max response (HEK293) -0.947% | max response (HaCat [1]) 2.31% | outcome (KB-3-1) | max response (NIH3T3 [2]) -9.07% | Potency (MCC-13) | Potency (MCC-26) | Potency (MKL-1) | Potency (MKL-2) | Potency (UISO) | Potency (WaGa)

CCC(C)(Oc1ccc(C2(c3ccc(OC(C)(CC)C(=O)O)cc3)CCCCC2)cc1)C(=O)O (centres undefined)
inactive: Potency (SC27B) | Potency (TAB113) | Potency (TAB165) | Potency (W2) | max response (CRL-7250) -2.28% and 2.61% | max response (HEK293) -7.29% and -0.679% | outcome (HaCat [1]) | max response (NIH3T3 [2]) -0.924% | outcome (NIH3T3 [2]) | outcome (HACAT [4]) | Potency (MCC-13) | Potency (MCC-26) | Potency (MKL-1) | Potency (MKL-2) | outcome (NIH3T3 [3]) | Potency (UISO) | Potency (WaGa) | Potency (C33A)

— PubChem BioAssay (NCATS)
